Results filed as inconclusive are left out. Where a call stands in place of a potency, no number is given. Activity calls are given as the source filed them. The call rests on the fitted dose curve; in most records, active means well fitted cell-killing curve with a large enough effect in the repeat runs; inconclusive means weak or mixed curves, or effect the other way; inactive means no such curve, though single readings can be large or run the other way.

A short description of this assay: qHTS assay to identify small molecule antagonists of the vitamin D receptor (VDR) signaling pathway - cell viability counter screen (AID 743225). Further: nearly all actives have a fitted effect of over 50% in size. Conditions: VDR-bla HEK293T viability, CellTiter-Glo luminescence, 16 h; series mostly up to 61 µM. From the text:
U.S. Tox21 Program National Center for Advancing Translational Sciences [NCATS] NIH Chemical Genomics Center [NCGC] U.S. Environmental Protection Agency [EPA] National Institutes of Environmental Health Sciences [NIEHS] National Toxicology Program [NTP] U.S. Food and Drug Administration [FDA] Tox21 Assay Overview: The vitamin D receptor (VDR), a member of nuclear hormone receptor superfamily, plays a critical role in calcium homeostasis and bone metabolism. It is also involved in cell differentiation and growth, and thrombogenicity. To identify the compounds that inhibit VDR signaling, the VDR-UAS-bla HEK 293T cell line (Invitrogen, Carlsbad, CA, USA) containing a beta-lactamase reporter gene under the control of an upstream activator sequence (UAS) was used to screen the Tox21 10K compound library. The cytotoxicity of the Tox21 compound library against the VDR-bla cell line was tested in parallel by measuring the cell viability using CellTiter-Glo assay (Promega, Madison, WI) in the same wells.
Tox21 Assay Protocol Summary: VDR-bla cells were dispensed at 2,000 cells/5 uL of assay medium per well into black wall/clear-bottom 1536-well plates using a Multidrop Combi (Thermo Fisher Scientific, Waltham, MA) dispenser. After the assay plates were incubated at a 37C and 5% CO2 for 4 h, 23 nL of compounds dissolved in DMSO, positive controls or DMSO only was transferred to the assay plate by a Pintool station (Kalypsys, San Diego, CA), followed by addition of 1 uL of 1-alpha, 25-Dihydroxy Vitamin D3 (3 nM, final concentration in the wells) using a Bioraptr Flying Reagent Dispenser (FRD) workstation (Beckman Coulter, Indianapolis, IN). The plates were incubated at 37C and 5% CO2 for 16 h, and then 1 uL of LiveBLAzerTM B/G FRET substrate was added using a Bioraptr FRD. The plates were incubated at room temperature for 2 h and fluorescence intensity was measured by an Envision plate reader (PerkinElmer, Shelton, CT). For cell viability readout that measures cytotoxicity, 3 ul/well of CellTiter-Glo reagent was added into the assay plates using a Bioraptr FRD. After 30 min incubation at room temperature, the luminescence intensity in the plates was measured using a ViewLux plate reader (PerkinElmer).
Take `CCOC(=O)N1CCC(Nc2ccc(Cl)cc2N)CC1`: the Potency entry was “inactive”.
Take `Oc1ccc2c(c1)Cc1ccccc1-2`: the Potency result was “inactive”.
In the case of `CCCCCCCCCCCCCCCC(=O)OCC`, the Potency result was “inactive”.
`COc1ccc(-c2cc(=S)ss2)cc1`: the Potency entry is “inactive”.
Turning to `CCC(CO)(CO)[N+](=O)[O-]`, the Potency result was “inactive”.
On to `CC(=O)Oc1cccc(O)c1`, for which the Potency entry is “inactive”.
Consider `CC(C)(C)C(O)/C=C/c1ccc2c(c1)OCO2` (stereo not given), for which the Potency entry is “inactive”.
Take `COC(=O)C1=C(C)NC(C)=C(C(=O)OC(C)(C)CN(C)CCC(c2ccccc2)c2ccccc2)C1c1cccc([N+](=O)[O-])c1` (stereo not given): the Potency entry is “inactive”.
For the compound `CC(=O)OCC1=C(C(=O)O)N2C(=O)[C@@H](NC(=O)CSc3ccncc3)[C@H]2SC1`, the Potency result is “inactive”.
Consider `c1ccc(CNc2ncnc3c2ncn3C2CCCCO2)cc1` (stereo not given), for which the Potency entry is “inactive”.
For `CSSc1ccoc1C`, the Potency result was “inactive”.
`CC(C)C(=O)OCCOc1ccccc1`: the Potency result was “inactive”.
Turning to `COc1cc(NC(C)CCCN)c2ncccc2c1` (stereo not given), the Potency result was “inactive”.
The entry for `CCCCCCCC/C=C\CCCCCCCC(=O)OCCO` is “inactive”; for `CC(C)c1ccc(C(=O)N=C(N)N)cc1S(C)(=O)=O` it is “inactive”; for `C=C(C)c1ccccc1` it is “inactive”.
In the case of `CC(CN(CCN(CC(C)OCCO)CC(C)OCCO)CC(C)OCCO)OCCO` (stereo not given), the Potency result was “inactive”.
In the case of `CC1CCCC(=O)C1=O` (stereo not given), the Potency entry was “inactive”.
As for `CC1CCCO1` (stereo not given), the Potency entry was “inactive”.
For the compound `c1ccc2sc(SSc3nc4ccccc4s3)nc2c1`, the Potency result is “inactive”.
Consider `O=C(O)CCS`, for which the Potency entry was “inactive”.
As for `O=C1NC(=O)c2cccc3cccc1c23`, the entry is “inactive”.
Consider `CC(C)c1ccc(C#N)cc1`, for which the Potency entry was “inactive”.
In the case of `COC(=O)c1sccc1S(N)(=O)=O`, the Potency result is “inactive”.
In the case of `COc1cc(NS(=O)(=O)c2ccc(N)cc2)nc(C)n1`, the Potency entry is “inactive”.
In the case of `CC(=O)OCC(C)C`, the Potency result is “inactive”.
On to `[Cl][Nd]([Cl])[Cl]`, for which the Potency entry is “inactive”.
Consider `CC(C)CC(O)CC(C)C`, for which the Potency result was “inactive”.
`CCNc1nc(N)nc(Cl)n1`: the Potency result was “inactive”.
Take `CCCCCCCCCCCCCCCCCC(=O)OCC(CC)CCCC` (stereo not given): the Potency result was “inactive”.
On to `O=c1[nH][nH]c(=O)c2cc([N+](=O)[O-])ccc12`, for which the Potency entry is “inactive”.
`NC(=O)CCCCC(N)=O`: the Potency result was “inactive”.
In the case of `CC(=O)C(=O)CC(C)C`, the Potency result is “inactive”.
As for `CN1C(CSCC(F)(F)F)Nc2cc(Cl)c(S(N)(=O)=O)cc2S1(=O)=O` (stereo not given), the entry is “inactive”.
As to `CC(=O)OCC(=O)[C@@]1(OC(C)=O)[C@@H](C)C[C@H]2[C@@H]3C[C@H](F)C4=CC(=O)C=C[C@]4(C)[C@@]3(F)[C@@H](O)C[C@@]21C`, the Potency entry is “inactive”.
Regarding `CC1CCc2nccnc21` (stereo not given), the Potency result was “inactive”.
The entry for `CC(=O)OCCC(C)CC(C)(C)C` (stereo not given) is “inactive”.
Take `C1CCCCC1`: the Potency entry was “inactive”.
Turning to `C=CCOC(=O)COCCC(C)C`, the Potency entry is “inactive”.
For the compound `C[C@@H]1C[C@H]2[C@@H]3CCC4=CC(=O)C=C[C@]4(C)[C@@]3(F)[C@@H](O)C[C@]2(C)[C@@]1(O)C(=O)COP(=O)(O)O`, the Potency result was “inactive”.
